From the supplement of paper PMC10849652
The full data set covers some 7,900 targets. This sample favours those with a hit. About 0.6% of all pairs of compound and target were hits.

How the values were obtained:
Test in all cases: log2 fold change, soluble protein after heating vs DMSO (PISA); higher = thermal stabilisation; K562 cells, 10 uM, 30 min; active = over 0.2 and 3.5 SD of the protein, either way, in both replicates (recomputed)
[1] = compound: CC1=C(C=C(C=C1)NC(=O)C2=CC(=CC=C2)C(C)(C)C#N)NC3=CC4=C(C=C3)N=CN(C4=O)C
Summary of the method: (§1)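 K562 cells at 2×10^6 cells/mL were treated for 30 min with 10 μM compound, and aliquots were heated for 3 min over 48°C-58°C before pooling. Extraction used PBS with 0.5% NP-40 at 4°C, and soluble protein was the supernatant after 21,000xg for 90 min, measured by TMTpro 16plex LC-MS/MS with channel sums equalised. Thermal stability values, relative to control samples and from duplicates, are log2 fold changes.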

[2] = compound: CC1=C(C=C(C=C1)NC(=O)C2=CC(=CC=C2)N(C)C)NC(=O)C3=CC=C(C=C3)O
Summary of the method: as §1

[3] = compound: CC1=CC=C(C=C1)SC2=C3C=C(SC3=CN=C2)C(=O)N
Summary of the method: as §1

[4] = compound: CC1=NC(=CC=C1)C2=C(N=C(N2)C(C)(C)C)C3=CC4=NC=CN=C4C=C3
Summary of the method: as §1

Nexturastat A = compound: CCCCN(Cc1ccc(C(=O)NO)cc1)C(=O)Nc1ccccc1 [Nexturastat A]
Summary of the method: as §1

vemurafenib = compound: CCCS(=O)(=O)Nc1ccc(F)c(C(=O)c2c[nH]c3ncc(-c4ccc(Cl)cc4)cc23)c1F [vemurafenib]
Summary of the method: as §1

[5] = compound: CCCS(=O)(=O)Nc1ccc(F)c(C(=O)c2c[nH]c3ncc(Cl)cc23)c1F
Summary of the method: as §1

[6] = compound: CCCc1cc(C)[nH]c(=O)c1CNC(=O)c1cc(-c2ccnc(N3CCN(C)CC3)c2)cc2c1cnn2C(C)C
Summary of the method: as §1

barasertib = compound: CCN(CCCOc1ccc2c(Nc3cc(CC(=O)Nc4cccc(F)c4)[nH]n3)ncnc2c1)CCOP(=O)(O)O [barasertib]
Summary of the method: as §1

givinostat = compound: CCN(CC)Cc1ccc2cc(COC(=O)Nc3ccc(C(=O)NO)cc3)ccc2c1 [givinostat]
Summary of the method: as §1

Measured: log2 fold change

FAM118A (UniProt Q9NWS6)
inactive: [1] 0.057 | [2] 0.086 | [3] 0.101 | [4] -0.163 | Nexturastat A -0.031 | vemurafenib 0.182 | [5] 0.114 | [6] -0.016 | barasertib 0.112

EXOC1 (UniProt Q9NV70)
inactive: [1] -0.026 | [2] -0.01 | [3] 0.019 | [4] 0.027 | Nexturastat A 0.115 | vemurafenib -0.023 | [5] 0.028 | [6] 0.08 | givinostat 0.07 | barasertib 0.082

FAM241A (UniProt Q8N8J7)
active: [1] 0.536
inactive: [2] -0.012 | [3] -0.031 | [4] -0.028 | vemurafenib -0.083 | [5] 0.015 | [6] -0.009 | givinostat -0.037 | barasertib 0.06

CTU1 (UniProt Q7Z7A3)
Sequence of UniProt Q7Z7A3 (Q7Z7A3 whole entry, looked up): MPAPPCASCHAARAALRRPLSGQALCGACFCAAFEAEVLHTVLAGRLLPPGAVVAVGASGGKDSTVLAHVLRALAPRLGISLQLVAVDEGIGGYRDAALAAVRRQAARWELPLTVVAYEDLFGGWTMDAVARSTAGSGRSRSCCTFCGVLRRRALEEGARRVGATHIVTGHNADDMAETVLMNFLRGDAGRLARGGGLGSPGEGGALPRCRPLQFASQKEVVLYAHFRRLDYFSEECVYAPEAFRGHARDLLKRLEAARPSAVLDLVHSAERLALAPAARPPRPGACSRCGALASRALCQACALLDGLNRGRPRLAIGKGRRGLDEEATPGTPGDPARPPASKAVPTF
inactive: [1] 0.011 | [2] -0.023 | [3] 0.061 | [4] 0.059 | Nexturastat A -0.022 | vemurafenib 0.065 | [5] 0.034 | [6] -0.035 | givinostat 0.043 | barasertib 0

CWF19L2 (UniProt Q2TBE0)
inactive: [1] -0.048 | [2] 0.046 | [3] 0.166 | [4] -0.038 | [5] -0.057 | givinostat 0.035

EIF4G3 isoform 3 (UniProt O43432)
inactive: [1] -0.024 | [2] 0.01 | [3] 0 | [4] -0.015 | vemurafenib 0.047 | [5] 0.002 | [6] 0.067 | givinostat 0.08 | barasertib 0.059

DYRK1A isoform 2 (UniProt Q13627)
inactive: [1] -0.025 | [2] 0.061 | [3] 0.003 | [4] -0.005 | Nexturastat A -0.032 | vemurafenib -0.021 | [5] -0.024 | [6] -0.019 | givinostat 0.038 | barasertib 0.004

EXOC6 (UniProt Q8TAG9)
inactive: [1] -0.054 | [2] -0.028 | [3] 0.104 | [4] 0.032 | Nexturastat A 0.133 | vemurafenib 0.104 | [5] 0.022 | [6] 0.009 | givinostat 0.075 | barasertib -0.018

DNM2 isoform 4 (UniProt P50570)
inactive: [1] 0.062 | [2] -0.001 | [4] 0.23 | Nexturastat A 0.089 | [6] -0.032 | givinostat 0.159 | barasertib 0.013

DDB1 (UniProt Q16531)
inactive: [1] -0.012 | [2] 0.011 | [3] 0.006 | [4] 0 | Nexturastat A -0.036 | vemurafenib -0.012 | [5] -0.003 | [6] -0.027 | givinostat 0 | barasertib -0.01

EEF1D isoform 2 (UniProt P29692)
inactive: [1] 0.039 | [2] -0.034 | [3] -0.012 | [4] -0.003 | Nexturastat A 0.029 | vemurafenib -0.044 | [5] 0.049 | [6] -0.004 | givinostat 0.038 | barasertib 0.02

FADS1, A0A0A0MR51
inactive: [1] 0.09 | [2] -0.019 | [3] 0.008 | [4] 0.069 | Nexturastat A -0.006 | vemurafenib -0.002 | [5] 0.021 | [6] -0.034 | barasertib 0.031
active: givinostat -0.274

CUX1 isoform 3 (UniProt P39880)
inactive: [1] -0.039 | [2] 0.016 | [3] 0 | [4] -0.001 | Nexturastat A -0.013 | vemurafenib 0.043 | [5] 0.025 | [6] 0.065 | givinostat 0.002 | barasertib 0.013

ELF1 (UniProt P32519)
inactive: [1] 0.056 | [2] -0.05 | [3] 0 | [4] 0.033 | Nexturastat A -0.051 | [5] 0.091 | givinostat 0.152

DYNC1I2 isoform 2 (UniProt Q13409)
inactive: [1] 0.006 | [2] -0.054 | [3] -0.179 | [4] 0.061 | Nexturastat A 0.047 | [5] 0.018 | [6] 0.271 | givinostat 0.044 | barasertib 0.015

ELMO1 (UniProt Q92556)
inactive: [1] -0.075 | [2] -0.005 | [4] -0.074 | Nexturastat A -0.101 | vemurafenib -0.172 | [6] 0.218 | givinostat -0.043 | barasertib -0.105

DHX36 (UniProt Q9H2U1)
Sequence of UniProt Q9H2U1 (Q9H2U1 whole entry, looked up): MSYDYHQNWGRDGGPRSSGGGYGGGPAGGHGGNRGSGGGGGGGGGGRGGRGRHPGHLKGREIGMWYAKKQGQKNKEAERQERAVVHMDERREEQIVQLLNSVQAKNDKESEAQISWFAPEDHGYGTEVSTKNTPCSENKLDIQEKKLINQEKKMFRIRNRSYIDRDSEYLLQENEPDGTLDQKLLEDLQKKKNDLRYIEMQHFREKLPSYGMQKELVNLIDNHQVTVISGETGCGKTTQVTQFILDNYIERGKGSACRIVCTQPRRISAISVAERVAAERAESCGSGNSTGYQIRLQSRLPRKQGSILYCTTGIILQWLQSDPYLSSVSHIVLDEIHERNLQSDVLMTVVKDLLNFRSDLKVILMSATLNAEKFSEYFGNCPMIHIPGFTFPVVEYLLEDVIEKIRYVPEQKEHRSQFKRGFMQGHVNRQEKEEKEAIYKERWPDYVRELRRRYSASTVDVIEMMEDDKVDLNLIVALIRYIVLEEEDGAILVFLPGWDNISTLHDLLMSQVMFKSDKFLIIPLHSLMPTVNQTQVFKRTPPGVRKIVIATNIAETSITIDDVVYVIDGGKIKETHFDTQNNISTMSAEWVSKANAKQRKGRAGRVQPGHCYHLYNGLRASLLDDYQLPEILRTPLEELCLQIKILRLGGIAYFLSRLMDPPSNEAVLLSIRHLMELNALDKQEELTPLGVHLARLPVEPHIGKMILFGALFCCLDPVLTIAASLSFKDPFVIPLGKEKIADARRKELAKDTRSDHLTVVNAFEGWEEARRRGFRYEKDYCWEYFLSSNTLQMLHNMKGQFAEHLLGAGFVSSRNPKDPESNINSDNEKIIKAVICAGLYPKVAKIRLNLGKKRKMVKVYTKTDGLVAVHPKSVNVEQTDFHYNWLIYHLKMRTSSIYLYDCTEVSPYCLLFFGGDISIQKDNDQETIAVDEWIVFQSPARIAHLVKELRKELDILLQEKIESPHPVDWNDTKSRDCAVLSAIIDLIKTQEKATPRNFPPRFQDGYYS
inactive: [1] 0.015 | [2] 0 | [3] -0.034 | [4] -0.033 | Nexturastat A 0.111 | vemurafenib 0.012 | [5] 0.02 | [6] -0.005 | givinostat -0.031 | barasertib -0.064

EHD2 (UniProt Q9NZN4)
inactive: [1] -0.037 | [2] -0.026 | [3] -0.007 | [4] 0.059 | Nexturastat A 0.003 | vemurafenib 0.029 | [5] 0.007 | [6] -0.024 | givinostat 0.024 | barasertib 0.03

DHRS1 (UniProt Q96LJ7)
Sequence of UniProt Q96LJ7 (Q96LJ7 whole entry, looked up): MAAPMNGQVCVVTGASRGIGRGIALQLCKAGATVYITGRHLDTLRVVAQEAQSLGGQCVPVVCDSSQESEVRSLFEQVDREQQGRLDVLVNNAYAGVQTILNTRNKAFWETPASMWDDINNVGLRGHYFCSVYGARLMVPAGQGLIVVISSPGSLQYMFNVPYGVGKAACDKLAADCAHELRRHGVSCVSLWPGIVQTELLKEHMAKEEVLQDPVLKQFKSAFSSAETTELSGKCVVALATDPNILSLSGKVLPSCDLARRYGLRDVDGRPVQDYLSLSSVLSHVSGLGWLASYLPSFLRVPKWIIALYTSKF
inactive: [1] 0.357 | [2] -0.143 | [3] -0.166 | [4] -0.202 | Nexturastat A 0.096 | vemurafenib 0.29 | [5] -0.079 | [6] 0.088 | givinostat 0.068 | barasertib -0.05

EDEM2 (UniProt Q9BV94)
inactive: [1] -0.064 | [2] -0.001 | [3] -0.084 | [4] -0.204 | Nexturastat A 0.036 | vemurafenib -0.032 | [5] -0.149 | [6] 0.095 | givinostat 0.013 | barasertib 0.21

CTSC (UniProt P53634)
inactive: [1] -0.113 | [2] 0.001 | [3] 0.059 | [4] -0.003 | Nexturastat A -0.009 | vemurafenib 0.035 | [5] 0.01 | [6] 0.03 | givinostat 0.017 | barasertib 0.023

FAM122A (UniProt Q96E09)
inactive: [1] -0.01 | [2] -0.005 | [3] 0.045 | [4] -0.006 | Nexturastat A 0.107 | vemurafenib -0.017 | [5] 0.095 | [6] 0.026 | givinostat 0.064 | barasertib -0.016

DDX27 (UniProt Q96GQ7)
Sequence of UniProt Q96GQ7 (Q96GQ7 whole entry, looked up): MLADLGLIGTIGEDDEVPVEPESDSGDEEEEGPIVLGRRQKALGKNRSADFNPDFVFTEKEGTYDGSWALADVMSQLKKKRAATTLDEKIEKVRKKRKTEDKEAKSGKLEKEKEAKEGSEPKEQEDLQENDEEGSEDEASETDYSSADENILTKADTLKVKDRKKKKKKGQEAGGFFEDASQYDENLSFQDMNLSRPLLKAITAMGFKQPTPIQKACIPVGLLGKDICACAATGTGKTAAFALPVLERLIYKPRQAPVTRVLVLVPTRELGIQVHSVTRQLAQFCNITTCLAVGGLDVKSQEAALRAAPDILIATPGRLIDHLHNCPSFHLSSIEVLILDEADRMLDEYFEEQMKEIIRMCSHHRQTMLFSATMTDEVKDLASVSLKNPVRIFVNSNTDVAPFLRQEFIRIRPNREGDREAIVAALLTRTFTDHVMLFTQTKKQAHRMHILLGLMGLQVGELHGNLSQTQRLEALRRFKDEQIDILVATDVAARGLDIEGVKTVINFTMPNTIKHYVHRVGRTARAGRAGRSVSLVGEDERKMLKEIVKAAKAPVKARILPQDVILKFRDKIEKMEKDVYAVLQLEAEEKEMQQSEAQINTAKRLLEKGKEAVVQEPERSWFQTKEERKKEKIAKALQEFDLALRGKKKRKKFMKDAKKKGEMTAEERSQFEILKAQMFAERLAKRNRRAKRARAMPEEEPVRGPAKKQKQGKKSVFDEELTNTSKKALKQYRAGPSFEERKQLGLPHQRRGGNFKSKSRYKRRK
inactive: [1] -0.026 | [2] -0.057 | [4] -0.293 | Nexturastat A 0.249 | vemurafenib -0.25 | [6] -0.142 | givinostat 0.081

EHBP1L1 (UniProt Q8N3D4)
inactive: [1] 0 | [2] -0.02 | [3] -0.003 | [4] -0.043 | Nexturastat A 0.011 | vemurafenib 0.034 | [5] 0.007 | [6] 0.025 | givinostat 0.026 | barasertib 0.016

DPP8 (UniProt Q6V1X1)
inactive: [1] -0.109 | [2] -0.026 | [3] -0.031 | [4] 0.021 | Nexturastat A 0.082 | vemurafenib -0.056 | [5] -0.05 | [6] -0.176 | givinostat -0.026 | barasertib 0.014

DOCK8 (UniProt Q8NF50)
Sequence of UniProt Q8NF50 (Q8NF50 whole entry, looked up): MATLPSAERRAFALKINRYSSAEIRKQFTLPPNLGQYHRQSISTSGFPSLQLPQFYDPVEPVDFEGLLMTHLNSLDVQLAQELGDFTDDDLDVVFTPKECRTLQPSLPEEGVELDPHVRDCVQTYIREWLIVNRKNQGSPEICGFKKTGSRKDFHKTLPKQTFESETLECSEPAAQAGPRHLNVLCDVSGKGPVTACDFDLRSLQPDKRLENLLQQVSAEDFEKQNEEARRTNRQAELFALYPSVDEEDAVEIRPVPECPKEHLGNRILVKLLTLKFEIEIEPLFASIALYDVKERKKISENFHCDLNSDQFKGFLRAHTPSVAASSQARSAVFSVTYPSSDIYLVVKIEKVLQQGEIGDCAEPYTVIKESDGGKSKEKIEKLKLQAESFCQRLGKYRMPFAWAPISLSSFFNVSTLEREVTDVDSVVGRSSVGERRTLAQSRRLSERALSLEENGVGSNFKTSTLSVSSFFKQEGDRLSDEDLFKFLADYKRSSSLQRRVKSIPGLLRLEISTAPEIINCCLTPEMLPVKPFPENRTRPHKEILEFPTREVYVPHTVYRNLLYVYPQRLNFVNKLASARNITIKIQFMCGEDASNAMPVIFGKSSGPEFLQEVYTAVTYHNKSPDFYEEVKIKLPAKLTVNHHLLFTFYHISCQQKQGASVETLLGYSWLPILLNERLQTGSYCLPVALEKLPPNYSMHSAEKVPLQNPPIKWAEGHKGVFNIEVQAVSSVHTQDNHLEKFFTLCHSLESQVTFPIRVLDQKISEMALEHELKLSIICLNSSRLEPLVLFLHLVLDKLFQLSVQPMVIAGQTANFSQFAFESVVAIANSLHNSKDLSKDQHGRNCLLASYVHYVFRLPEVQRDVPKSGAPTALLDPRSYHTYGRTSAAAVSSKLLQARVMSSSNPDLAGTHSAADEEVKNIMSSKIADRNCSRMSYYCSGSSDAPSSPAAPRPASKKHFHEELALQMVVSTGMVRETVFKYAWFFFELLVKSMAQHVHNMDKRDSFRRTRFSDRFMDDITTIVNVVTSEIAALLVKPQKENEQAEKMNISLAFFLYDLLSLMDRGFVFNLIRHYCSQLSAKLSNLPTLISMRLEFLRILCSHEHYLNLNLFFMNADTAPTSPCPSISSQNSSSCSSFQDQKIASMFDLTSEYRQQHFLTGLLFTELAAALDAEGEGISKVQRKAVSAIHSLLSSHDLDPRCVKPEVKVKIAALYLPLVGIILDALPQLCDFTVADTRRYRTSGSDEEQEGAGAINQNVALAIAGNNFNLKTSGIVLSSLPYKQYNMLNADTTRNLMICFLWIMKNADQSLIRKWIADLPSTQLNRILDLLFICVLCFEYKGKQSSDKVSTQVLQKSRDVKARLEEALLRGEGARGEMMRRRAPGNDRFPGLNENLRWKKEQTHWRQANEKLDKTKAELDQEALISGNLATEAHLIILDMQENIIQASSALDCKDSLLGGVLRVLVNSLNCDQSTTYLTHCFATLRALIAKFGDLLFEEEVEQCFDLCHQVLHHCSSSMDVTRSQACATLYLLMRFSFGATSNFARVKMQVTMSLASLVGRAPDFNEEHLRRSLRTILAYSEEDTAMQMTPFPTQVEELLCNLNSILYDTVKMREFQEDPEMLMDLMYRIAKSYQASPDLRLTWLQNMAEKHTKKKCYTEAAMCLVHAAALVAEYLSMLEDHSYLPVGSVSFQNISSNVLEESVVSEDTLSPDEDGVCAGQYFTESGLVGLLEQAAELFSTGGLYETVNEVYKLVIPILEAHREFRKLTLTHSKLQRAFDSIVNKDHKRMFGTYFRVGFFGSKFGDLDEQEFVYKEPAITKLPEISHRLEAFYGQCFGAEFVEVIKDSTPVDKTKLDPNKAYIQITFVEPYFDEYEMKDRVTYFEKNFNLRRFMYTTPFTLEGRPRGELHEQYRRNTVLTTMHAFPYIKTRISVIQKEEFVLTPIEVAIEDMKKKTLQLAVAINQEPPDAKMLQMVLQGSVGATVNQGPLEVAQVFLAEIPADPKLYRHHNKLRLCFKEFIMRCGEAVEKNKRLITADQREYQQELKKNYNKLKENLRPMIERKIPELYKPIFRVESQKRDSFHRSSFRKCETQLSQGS
inactive: [1] -0.094 | [2] -0.051 | [4] -0.086 | Nexturastat A 0.468 | vemurafenib 0.134 | [6] 0.093 | givinostat 0.245 | barasertib 0.055

DDX4 (UniProt Q9NQI0)
inactive: [1] -0.451 | [2] 0.035 | [3] -0.328 | [4] -0.336 | Nexturastat A 0.263 | vemurafenib -0.569 | [5] -0.447 | [6] 0.327 | givinostat 0.271 | barasertib -0.094

DBR1 (UniProt Q9UK59)
Sequence of UniProt Q9UK59 (Q9UK59 whole entry, looked up): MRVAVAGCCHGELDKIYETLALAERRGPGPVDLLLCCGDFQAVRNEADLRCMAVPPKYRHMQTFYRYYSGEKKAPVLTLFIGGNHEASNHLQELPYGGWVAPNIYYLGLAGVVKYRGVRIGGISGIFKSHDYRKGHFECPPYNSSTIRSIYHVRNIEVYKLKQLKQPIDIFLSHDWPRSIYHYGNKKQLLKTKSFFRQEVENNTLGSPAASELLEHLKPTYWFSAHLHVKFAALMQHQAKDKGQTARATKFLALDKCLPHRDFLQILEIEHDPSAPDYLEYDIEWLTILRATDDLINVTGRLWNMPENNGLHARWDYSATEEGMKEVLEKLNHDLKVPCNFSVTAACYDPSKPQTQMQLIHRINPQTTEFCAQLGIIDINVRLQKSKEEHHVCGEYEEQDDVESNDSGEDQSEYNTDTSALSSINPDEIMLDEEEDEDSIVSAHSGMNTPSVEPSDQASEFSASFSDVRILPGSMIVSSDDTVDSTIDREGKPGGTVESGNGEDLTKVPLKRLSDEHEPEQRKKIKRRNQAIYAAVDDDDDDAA
inactive: [1] -0.005 | [2] 0.028 | [3] 0.007 | [4] 0.049 | Nexturastat A -0.007 | vemurafenib 0.024 | [5] 0.037 | [6] -0.033 | givinostat -0.16 | barasertib -0.022

EGR1 (UniProt P18146)
inactive: [1] -0.128 | [2] -0.024 | [3] -0.404 | Nexturastat A 0.53 | vemurafenib 0.305 | [5] -0.13 | [6] -0.027 | givinostat -0.06 | barasertib -0.048
